The supplement of paper PMC6089552
“And” between values parts separate entries of the source, which are not always exact repeats. Equal values may be shown once. Among all 3,200 compounds or so, about 300 (9.4%) showed activity. This excerpt belongs to a sample that is enriched for actives.

Tested on: A673/TR/shEF
Experiment: cell viability (LOESS-normalised, relative to median of negative controls) (log2 ratio); higher = more viable cells (less compound effect), active = hit call of the paper (over 3 MAD below the median)
Details: treatment time: 72 h
In short: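 Viability of A673/TR/shEF Ewing sarcoma cells was determined by CellTiter-Glo luminescence. The cells, at 1,500 per well in 384-well plates, were grown with or without doxycycline from 24 h before compound addition to switch on EWS-FLI1 shRNA knockdown, then exposed for three days to library compounds at two or more concentrations or to DMSO controls. Signals were LOESS-corrected plate by plate, normalised to the negative-control median and log2-transformed.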

[1] = 0.025 µM, library screen: screen1, EWS-FLI1 expression: high (no doxycycline)
[2] = 0.025 µM, library screen: screen1, EWS-FLI1 expression: low (doxycycline-induced shRNA knockdown)
[3] = 0.25 µM, library screen: screen1, EWS-FLI1 expression: high (no doxycycline)
[4] = 0.25 µM, library screen: screen1, EWS-FLI1 expression: low (doxycycline-induced shRNA knockdown)
[5] = 2.5 µM, library screen: screen1, EWS-FLI1 expression: high (no doxycycline)
[6] = 2.5 µM, library screen: screen1, EWS-FLI1 expression: low (doxycycline-induced shRNA knockdown)
[7] = 25 µM, library screen: screen1, EWS-FLI1 expression: high (no doxycycline)
[8] = 25 µM, library screen: screen1, EWS-FLI1 expression: low (doxycycline-induced shRNA knockdown)
[9] = 0.25 µM, library screen: screen2, EWS-FLI1 expression: high (no doxycycline)
[10] = 0.25 µM, library screen: screen2, EWS-FLI1 expression: low (doxycycline-induced shRNA knockdown)
[11] = 2.5 µM, library screen: screen2, EWS-FLI1 expression: high (no doxycycline)
[12] = 2.5 µM, library screen: screen2, EWS-FLI1 expression: low (doxycycline-induced shRNA knockdown)

Measured: cell viability (log2)

COCc1cc(O)c(O)c(O)c1-c1c(COC)cc(O)c(O)c1O
active: [7] -4.25 | [8] -2.42
inactive: [1] 0.13 | [2] 0.0379 | [3] 0.161 | [4] -0.00717 | [5] -0.00977 | [6] 0.159

COc1c(O)cc(O)cc1O
inactive: [3] 0.0746 | [4] 0.0275 | [5] 0.127 | [6] 0.0739

CC(=O)c1c(C(C)=O)c(C)n(-c2cc(C)cc(C)c2)c1C
inactive: [3] 0.0993 | [4] 0.13 | [5] 0.0722 | [6] 0.0963

CC(C)N1C(=O)C(=Cc2ccc(F)cc2)SC1=S
inactive: [3] 0.0751 | [4] 0.059 | [5] 0.129 | [6] -0.0496

CC1CNCCN1S(=O)(=O)c1cccc2cnccc12 (configuration not stated)
active: [7] -0.155
0.301: [3]
inactive: [2] 0.0557 | [4] 0.0236 | [9] 0.145 and 0.204 | [10] 0.0425 and 0.187 | [5] -0.0561 | [6] 0.0655 | [11] 0.0837 and 0.258 | [12] 0.0573 and 0.209 | [8] 0.112
0.354: [1]

O=S(=O)(c1cccc2cnccc12)N1CCNCC1
inactive: [9] 0.166 | [10] 0.045 | [11] 0.145 | [12] 0.0254

O=S(=O)(c1cccc2cnccc12)N1CCCNCC1
0.279: [1]
inactive: [2] -0.0219 | [4] -0.0194 | [6] 0.0781 | [8] 0.0444
0.333: [3]
active: [5] -0.187 | [7] -0.284

c1cc(CN2CCCNCCNCCCNCC2)ccc1CN1CCCNCCNCCCNCC1
inactive: 0.103 µM, library screen: screen3, EWS-FLI1 expression: high (no doxycycline) 0.00595 | 0.103 µM, library screen: screen3, EWS-FLI1 expression: low (doxycycline-induced shRNA knockdown) 0.0496 | 0.308 µM, library screen: screen3, EWS-FLI1 expression: high (no doxycycline) 0.0705 | 0.308 µM, library screen: screen3, EWS-FLI1 expression: low (doxycycline-induced shRNA knockdown) 0.00482 | 0.926 µM, library screen: screen3, EWS-FLI1 expression: high (no doxycycline) 0.086 | 0.926 µM, library screen: screen3, EWS-FLI1 expression: low (doxycycline-induced shRNA knockdown) 0.0433 | 2.8 µM, library screen: screen3, EWS-FLI1 expression: high (no doxycycline) 0.0246 | 2.8 µM, library screen: screen3, EWS-FLI1 expression: low (doxycycline-induced shRNA knockdown) 0.0244 | 8.3 µM, library screen: screen3, EWS-FLI1 expression: high (no doxycycline) 0.0572 | 8.3 µM, library screen: screen3, EWS-FLI1 expression: low (doxycycline-induced shRNA knockdown) 0.0352 | 25 µM, library screen: screen3, EWS-FLI1 expression: high (no doxycycline) 0.0828 | 25 µM, library screen: screen3, EWS-FLI1 expression: low (doxycycline-induced shRNA knockdown) 0.0617

O=S(=O)(c1cccc2c(I)cccc12)N1CCCNCC1
active: [5] -0.248 | [7] -0.335 | [8] -0.197
inactive: [1] 0.188 | [2] -0.167 | [3] 0.201 | [4] -0.255 | [9] 0.178 | [10] 0.133 | [6] -0.111 | [11] 0.0746 | [12] 0.0593

O=S(=O)(c1cccc2c(Cl)cccc12)N1CCCNCC1
inactive: [1] 0.198 | [2] -0.106 | [3] 0.179 | [4] -0.113 | [9] 0.275 | [10] 0.144 | [6] -0.13 | [11] 0.128 | [12] 0.122 | [8] -0.103
active: [5] -0.211 | [7] -0.331

CC(C)CCC[C@@H](C)[C@H]1CC[C@H]2[C@@H]3CC[C@H]4C[C@H](O)CC[C@]4(C)[C@H]3CC[C@]12C
inactive: [3] 0.14 | [4] 0.0986 | [5] 0.118 | [6] 0.0759

O=C(O)/C=C1/CCCc2ccccc2C1O (configuration not stated)
inactive: [3] 0.0671 | [4] 0.163 | [9] 0.165 | [10] 0.0537 | [5] 0.139 | [6] 0.187 | [11] 0.071 | [12] 0.0654

CC(=O)O[C@@H]1CC2C(C)(C)[C@H](O)C=C[C@]2(C)C2CC[C@@]3(C)[C@H](c4ccoc4)OC(=O)C4OC43[C@@]21C (some centres not stated)
inactive: [3] 0.000168 | [4] 0.0262 | [5] 0.0677 | [6] 0.0357

Cc1c(C(=O)O)c(O)cc2c1C(=O)c1c(O)c([C@@H]3O[C@H](CO)[C@@H](O)[C@H](O)[C@H]3O)c(O)c(O)c1C2=O
inactive: [3] 0.057 | [4] 0.112 | [5] 0.0928 | [6] 0.184

Cc1ccc2nc(NC3=NC(CC(=O)O)C(=O)N3)nc(C)c2c1 (configuration not stated)
inactive: [3] 0.016 | [4] -0.0194 | [5] 0.0679 | [6] -0.193

CCOc1cccc(=O)c2c(C)[nH]c(C)c12
inactive: [3] 0.0528 | [4] 0.134 | [5] 0.0744 | [6] 0.088

CC1=C2C(O)C(=O)OC3CC4C(C)(C)C(=O)CCC4(C)C(CC1)C23C (configuration not stated)
inactive: [3] 0.149 | [4] 0.0333 | [5] 0.0817 | [6] 0.166
